KB-3-1 cytotox = KB-3-1 parental cell cytotoxicity. 400,000 tested, 1.4% active. Potency, µM (series often up to 46.1 µM), most hits filed as cytotoxic. AID 1347075. KB-3-1 viability, CellTiter-Glo ATP luminescence, 72 h; note: % is set by controls: 0 for no effect and ±100 for the full control effect; nearly all actives have a fitted effect of over 60% in size
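Viability of parental KB-3-1 cells, measured by CellTiter-Glo luminescence, followed a 72 h incubation at 37 °C with pinned compounds in phenol-red-free DMEM containing 10% FBS.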
MCF10A rereplic = induces DNA re-replication in MCF 10a normal breast cells; MCF 10A DNA re-replication, Hoechst nuclear intensity, 48 h; Potency, µM (titrated, usually from 46.1 µM), for the others: at the highest dose activity, positive = re-replication, usual class: activators; 350,000 tested, 2.9% active; note: % of control where 0% means no effect; nearly all actives have a fitted effect of over 50% in size
ELG1 repair inh = inhibitors of ELG1-dependent DNA repair in HEK293T cells. HEK293T ELG1-luciferase reporter, luminescence, 16 h; DNA damage induced by 5-fluorouridine. Potency, µM (doses to about 46.1 µM), for inactives: at the top dose activity change, negative = inhibition, usual class: inhibitors. 330,000 tested, 2.3% active; note: % is set by controls: 0 for no effect and ±100 for the full control effect; nearly all actives have a fitted effect of over 55% in size
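Cells (2,000 per well) received 5-fluorouridine plus test compound or DMSO and were incubated 16 hr at 37 °C, 5% CO2. Luciferase activity was read by luminescence 30 min after ONE-Glo addition; signal suppression marked inhibition of damage-induced ELG1 function.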
SW480 rereplic = induces DNA re-replication in SW480 colon adenocarcinoma cells | SW480 DNA re-replication, Hoechst DNA content imaging, 48 h | Potency, µM (series often up to 46.1 µM), for inactives: at the top dose re-replication activation, actives largely listed as activators | 340,000 tested, 1.8% active; note: % of control where 0% means no effect; nearly all actives have a fitted effect of over 55% in size
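SW480 cells exposed to compounds for 48 hr at 37 C, 5% CO2, then Hoechst-stained 40 min. Nuclear DNA content imaged by fluorescence scanning (405 nm excitation, 500-530 nm emission); re-replication scored as increased high-intensity nuclei.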
KB-V1 MDR tox = kills drug-selected multidrug resistant KB-V1 cells. KB-V1 MDR cells viability, CellTiter-Glo, 72 h. Potency, µM (series often up to 46.1 µM), hits mostly cytotoxic. 400,000 tested, 3.4% active; note: % is set by controls: 0 for no effect and ±100 for the full control effect; nearly all actives have a fitted effect of over 60% in size
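Compound-treated KB-V1 multidrug-resistant cells, 72 h, 37 degrees C; viability by CellTiter-Glo. Fitted qHTS curves give the values.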
* = called active by the depositor; i = inactive; ? = inconclusive; . = not tested or not shown; ! = not confirmed by another sample; [ ] = another dose, or the depositor's remark. The list is not random: actives were taken first. Their share in the collection is about 8.2%. Calls come from the whole dose curve; as a rule, active = well fitted curve in the direction sought with a large enough effect; inconclusive = small, poorly fitted or top-dose-only effect, or another doubt; inactive = no such curve, though single readings can be large; an effect the other way counts as inactive or inconclusive. Potency is the fitted concentration of half-maximal effect.

SMILES	KB-3-1 cytotox	MCF10A rereplic	ELG1 repair inh	SW480 rereplic	KB-V1 MDR tox
O=C(NNC(=O)C1CCN(S(=O)(=O)c2c(Cl)cccc2Cl)CC1)c1ccccc1O	?	?	-18.4%	?	18.4µM*
COc1ccc2nc(NCCO)[nH]c2c1	i	-17.5%	-4.9%	2.2%	i
Nc1c(C(=O)N2CCCC2)sc2nc(-c3ccccc3)ccc12	i	18.4µM*	?	18.4µM*	i
COc1cc2c(cc1OC)CN(c1nc(CN3CCCCC3)nc3sc4c(c13)CCCC4)CC2	i	?	23.1µM*	?	i
C=C(C)Cc1c(C)c(C#N)c2[nH]c3ccccc3n2c1=O	?	?	20.6µM*	7.8%	?
CS(=O)(=O)N1CCN(c2ccccc2NC(=O)c2ccc(Cl)cc2)CC1	i	27.0%	-1.2%	-2.7%	i
Cc1ccc(C(=O)Nc2ccccc2C(=O)OCc2cc(=O)n3nc(C4CC4)sc3n2)cc1	i	.	.	.	?
O=C(NCc1ccccc1)Nc1cccn(Cc2ccccc2)c1=O	i	6.7%	9.6%	-0.7%	?
CC(C)n1c2ccccc2c2nc3ccccc3nc21	i	23.1µM*	-13.4%	?	i
COc1ccc(-c2cn(-c3ccccc3)c(=S)[nH]2)cc1OC	3.26µM*	2.5%	?	-5.4%	i
CCN=c1scc(-c2ccc(F)cc2)n1/N=C/c1ccccn1	i	12.7%[9.22 µM]	?	-88.8%	?
CCOC(=O)Cc1csc(NC(=O)CSc2nnc(-n3nc(C)cc3C)c3ccccc23)n1	i	18.9%	?	-1.5%	20.6µM*
CCC1=NN(C(=O)COc2ccccc2C)C(O)(c2ccncc2)C1 (stereo unspecified)	i	-3.7%	2.5%	-10.7%	i
Cn1cc(C2NC(=O)c3ccccc3N2)c2ccccc21 (stereo unspecified)	1.16µM*	2.91µM*	.	5.8µM*	1.46µM*
COc1cc(OC)cc(-c2nc(-c3ccccc3OC)no2)c1	i	2.1%	7.7%	1.4%	i
COc1ccc(OC)c(NS(=O)(=O)c2ccc3c(c2)CCCN3C(=O)C2CCC2)c1	i	.	.	.	?
COc1ccc(/C=N/NC(=S)NCc2ccccc2)cc1OC	i	-20.9%	0.5%	-6.9%	20.6µM*
Cc1ccc(C)n1-c1nnc(N2CCCC(C(=O)Nc3ccc(C(C)C)cc3)C2)s1 (stereo unspecified)	i	.	.	.	i
C=C(C)COc1ccc(-c2nc(N)ncc2-c2ccc(OC)c(OC)c2)c(O)c1	i	?	0.0%	13.0%	i
COc1ccc(NC(=O)NNC(=O)c2ccc3ccccc3c2)cc1OC	i	2.3%	24.6%	0.3%	i
N#C/C(=C\c1cccc(O)c1)c1nc2ccccc2o1	i	?	20.1%	-3.6%	i
O=C(Nc1ccc(F)cc1)c1cc(S(=O)(=O)Nc2ccc(F)cc2)cs1	i	43.4%	-8.2%	23.2%	i
CCOc1ccc(NC(=O)CC2C(=O)N(c3ccccc3)C(=O)N2CCc2ccc(OC)cc2)cc1 (stereo unspecified)	i	.	.	.	i
COCCn1c(C)cc(/C=C(\C#N)C(=O)OCC(=O)Nc2ccc(S(N)(=O)=O)cc2)c1C	i	16.4µM*	0.4%	-33.3%	i
Cc1c2cnn(-c3ccccc3)c(=O)c2c(C)n1CC(=O)NCCc1ccc(Cl)cc1	i	.	.	.	i
SMILES	KB-3-1 cytotox	MCF10A rereplic	ELG1 repair inh	SW480 rereplic	KB-V1 MDR tox
COc1ccccc1C(=O)NCCC(=O)NC(C)c1ccc(-n2ccnc2)cc1 (stereo unspecified)	i	-7.3%	1.8%	-5.4%	?
CC(C(=O)Nc1cccc([N+](=O)[O-])c1)N1CCN(C/C=C/c2ccccc2)CC1 (stereo unspecified)	i	-1.9%	-14.7%	8.5%	3.66µM*
Cc1cc(O)ccc1-c1ccc2nncn2c1	i	.	.	.	i
Cc1ccc2c(c1)CO[C@]21O[C@H](CCO)C[C@H](O)[C@H]1O	i	.	.	.	i
COc1ccc(NC(=O)CC2C(=O)N(c3ccc(OC)cc3)C(=O)N2CCc2cccs2)cc1 (stereo unspecified)	i	7.9%	?	0.2%	14.6µM*
C=CCN=c1scc(-c2ccccc2)n1/N=C/c1ccccn1	1.46µM*!	?	?	?	7.31µM*!
C[N+](C)(C)CCC(=O)N1C/C(=C/c2ccccc2)C(=O)/C(=C\c2ccccc2)C1	?	?	.	0.731µM*	10.3µM*
O=C(Nc1nc2ccccc2[nH]1)c1cccc(Cl)c1	i	-4.1%	?	-2.6%	i
Clc1ccc2nc(-c3ccccc3)cn2c1	i	6.9%	?	-3.2%	i
COC(=O)c1c(C)[nH]c(C(=O)COC(=O)CCc2ccc(OC)c(OC)c2)c1C	i	.	.	.	?
CCOc1ccc(C(=O)Nc2nnc(C3=COCCO3)o2)cc1	0.0012µM*	10.9%	0.0%	1.1%	?
CCOc1ccccc1N1CCN(C(=O)C2CSC3(C)CCC(=O)N23)CC1 (stereo unspecified)	i	-6.4%	6.9%	-5.4%	18.4µM*
O=C(NNC(=O)c1ccccc1OCc1ccc(F)cc1)c1ccccc1O	.	-3.3%	2.31µM*	3.26µM*	.
CSc1ccccc1NS(=O)(=O)c1ccc2c(c1)OCCO2	i	6.9%	-0.5%	-8.6%	20.6µM*
Nc1nn(-c2ccccc2)c(N)c1N=Nc1cccc(F)c1	5.8µM*	3.66µM*	?	5.8µM*	?
CSc1nc(N)nc(SCC(=O)Nc2cccc(F)c2)c1C#N	?	?	?	?	2.31µM*
O=C(CN1C(=O)c2ccccc2S1(=O)=O)Nc1ccccc1	i	6.51µM*	20.1%	0.1%	i
O=[N+]([O-])c1ccc(/C=N/Nc2nc(N3CCCCC3)nc(N3CCCCC3)n2)o1	i	12.6%	23.1µM*	3.5%	?
O=C(COc1ccc2ccc(=O)oc2c1)NCCCn1ccnc1	i	-0.9%	13.0%	-0.5%	i
Cc1nn(-c2ccccc2)c(C)c1/C=C/C(=O)OCC(=O)NC1CCS(=O)(=O)C1 (stereo unspecified)	?	-1.1%	?	-9.5%	?
COc1ccc(-c2nc3ccccc3[nH]2)cc1	?	-1.6%	?	11.2%	?
CCn1cc(C2=NC(C)CO2)c2ccccc21 (stereo unspecified)	i	0.6%	?	3.9%	i
CC(=O)NC(=C(Cl)Cl)S(=O)(=O)c1ccccc1	?	13µM*	?	11.6µM*	?
CCOC(=O)c1ccc(N2CCCCC2)c(NS(=O)(=O)c2ccc(C)cc2)c1	?	20.6µM*	?	?	?
C=CCOc1c(Br)cc(CNc2ccc(NC(=O)C(C)C)c(OC)c2)cc1OC	?	5.8µM*	-6.6%	18.4µM*	4.11µM*

Assay outcomes (PubChem BioAssay)
